Source: PubChem BioAssay AID1159580 (chemical genetic matrix, 2015)
Among all 5,500 compounds or so, about 2,000 (36%) were called active. Inconclusive results (about 18%) are left out. Rule as the data show it: active = normalized growth mostly below about 0.91 (no sharp cut-off); inconclusive = no clear call, values can overlap the other calls; inactive = mostly above about 0.92. Some of the results follow.

Experiment: chemical genetic growth profiling, strain panel (AID 1159580);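 also: tested at 20 µM; growth read once vehicle control cultures reached saturation at 30 °C; 1 = growth at the plate median or of vehicle wells; lower values mean less growth of the strain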
Conditions: growth OD

Measured: normalized growth

N[C@@H](Cc1ccc(N(CCCl)CCCl)cc1)C(=O)O
inactive: S. cerevisiae deletion strains, locus YJR075W, strain HOC1, hits give low values 0.986 | S. cerevisiae deletion strains, locus YKL009W, strain mrt4, hits give low values 0.961 | S. cerevisiae deletion strains, locus YKL068W, hits give low values 0.971 | S. cerevisiae deletion strains, locus YKL085W, strain MDH1 (second series), hits give low values 0.991 | S. cerevisiae deletion strains, locus YKL085W, strain MDH1, hits give low values 0.991 | S. cerevisiae deletion strains, locus YKL160W, strain elf1, hits give low values 0.968 | S. cerevisiae deletion strains, locus YKL190W, strain CNB1, hits give low values 0.98 | S. cerevisiae deletion strains, locus YKR001C, strain vps1, hits give low values 0.961 | S. cerevisiae deletion strains, locus YKR026C, strain gcn3, hits give low values 0.979 | S. cerevisiae deletion strains, locus YKR091W, strain srl3, hits give low values 0.975 | S. cerevisiae deletion strains, locus YLL001W, strain dnm1, hits give low values 0.929 | S. cerevisiae deletion strains, locus YLL026W, hits give low values 0.989 | S. cerevisiae deletion strains, locus YLL041C, strain sdh2, hits give low values 0.982 | S. cerevisiae deletion strains, locus YLR027C, strain aat2, hits give low values 0.995 | S. cerevisiae deletion strains, locus YLR039C, strain RIC1, hits give low values 0.96 | S. cerevisiae deletion strains, locus YLR058C, strain SHM2, hits give low values 0.968 | S. cerevisiae deletion strains, locus YLR102C, strain apc9, hits give low values 0.981 | S. cerevisiae deletion strains, locus YLR113W, strain HOG1, hits give low values 1.03 | S. cerevisiae deletion strains, locus YLR221C, strain rsa3, hits give low values 0.958 | S. cerevisiae deletion strains, locus YLR258W, strain gsy2, hits give low values 0.983 | S. cerevisiae deletion strains, locus YLR262C, strain YPT6 (second series), hits give low values 0.979 | S. cerevisiae deletion strains, locus YLR262C, strain YPT6, hits give low values 0.898 | S. cerevisiae deletion strains, locus YLR268W, strain sec22, hits give low values 0.967 | S. cerevisiae deletion strains, locus YLR320W, strain mms22, hits give low values 0.97 | S. cerevisiae deletion strains, locus YLR330W, strain CHS5, hits give low values 0.986 | S. cerevisiae deletion strains, locus YLR342W, strain FKS1 (second series), hits give low values 0.983 | S. cerevisiae deletion strains, locus YLR342W, strain FKS1, hits give low values 0.978 | S. cerevisiae deletion strains, locus YLR357W, strain rsc2, hits give low values 0.954 | S. cerevisiae deletion strains, locus YLR370C, strain arc18, hits give low values 0.978 | S. cerevisiae deletion strains, locus YLR371W, strain rom2, hits give low values 0.978 | S. cerevisiae deletion strains, locus YLR384C, strain iki3, hits give low values 0.985 | S. cerevisiae deletion strains, locus YLR418C, strain cdc73, hits give low values 0.976 | S. cerevisiae deletion strains, locus YML016C, strain PPZ1, hits give low values 0.982 | S. cerevisiae deletion strains, locus YML032C, strain rad52, hits give low values 0.979 | S. cerevisiae deletion strains, locus YML120C, strain ndi1, hits give low values 0.952 | S. cerevisiae deletion strains, locus YML124C, strain tub3, hits give low values 0.987 | S. cerevisiae deletion strains, locus YMR058W, strain fet3, hits give low values 0.983 | S. cerevisiae deletion strains, locus YMR078C, strain ctf18, hits give low values 0.961 | S. cerevisiae deletion strains, locus YMR125W, strain sto1, hits give low values 0.97 | S. cerevisiae deletion strains, locus YMR129W, hits give low values 0.981 | S. cerevisiae deletion strains, locus YMR205C, strain PFK2, hits give low values 0.974 | S. cerevisiae deletion strains, locus YMR223W, strain ubp8, hits give low values 0.987 | S. cerevisiae deletion strains, locus YMR231W, strain pep5, hits give low values 0.987 | S. cerevisiae deletion strains, locus YMR263W, strain SAP30, hits give low values 0.982 | S. cerevisiae deletion strains, locus YMR307W, strain GAS1, hits give low values 0.915 | S. cerevisiae deletion strains, locus YNL067W, strain RPL9B, hits give low values 0.984 | S. cerevisiae deletion strains, locus YNL071W, strain lat1, hits give low values 0.932 | S. cerevisiae deletion strains, locus YNL128W, strain TEP1, hits give low values 0.982 | S. cerevisiae deletion strains, locus YNL153C, strain GIM3, hits give low values 0.976 | S. cerevisiae deletion strains, locus YNL183C, strain NPR1, hits give low values 0.966 | S. cerevisiae deletion strains, locus YNL209W, strain ssb2, hits give low values 0.983 | S. cerevisiae deletion strains, locus YNL233W, strain BNI4, hits give low values 0.994 | S. cerevisiae deletion strains, locus YNL248C, strain rpa49, hits give low values 0.978 | S. cerevisiae deletion strains, locus YNL250W, strain rad50, hits give low values 0.969 | S. cerevisiae deletion strains, locus YNL271C, strain bni1, hits give low values 0.979 | S. cerevisiae deletion strains, locus YNL298W, strain CLA4, hits give low values 0.979 | S. cerevisiae deletion strains, locus YNL307C, strain MCK1, hits give low values 0.985 | S. cerevisiae deletion strains, locus YNL322C, strain KRE1 (second series), hits give low values 0.989 | S. cerevisiae deletion strains, locus YNL322C, strain KRE1, hits give low values 0.982 | S. cerevisiae deletion strains, locus YNR049C, strain mso1, hits give low values 0.977 | S. cerevisiae deletion strains, locus YNR052C, strain pop2, hits give low values 0.974 | S. cerevisiae deletion strains, locus YOL006C, strain TOP1, hits give low values 0.954 | S. cerevisiae deletion strains, locus YOL012C, strain htz1 0.837 | S. cerevisiae deletion strains, locus YOL147C, strain pex11, hits give low values 0.986 | S. cerevisiae deletion strains, locus YOR001W, strain rrp6, hits give low values 0.988 | S. cerevisiae deletion strains, locus YOR061W, strain CKA2, hits give low values 0.962 | S. cerevisiae deletion strains, locus YOR069W, strain VPS5, hits give low values 0.998 | S. cerevisiae deletion strains, locus YOR070C, strain gyp1, hits give low values 0.979 | S. cerevisiae deletion strains, locus YOR080W, strain dia2, hits give low values 0.995 | S. cerevisiae deletion strains, locus YOR083W, strain WHI5, hits give low values 0.963 | S. cerevisiae deletion strains, locus YOR106W, strain vam3, hits give low values 0.996 | S. cerevisiae deletion strains, locus YOR136W, strain idh2, hits give low values 0.989 | S. cerevisiae deletion strains, locus YOR144C, strain elg1, hits give low values 0.99 | S. cerevisiae deletion strains, locus YOR184W, strain ser1, hits give low values 0.96 | S. cerevisiae deletion strains, locus YOR231W, strain MKK1, hits give low values 1.01 | S. cerevisiae deletion strains, locus YOR265W, strain rbl2, hits give low values 0.989 | S. cerevisiae deletion strains, locus YOR270C, strain vph1, hits give low values 0.981 | S. cerevisiae deletion strains, locus YOR290C, strain snf2, hits give low values 0.909 | S. cerevisiae deletion strains, locus YOR316C, strain cot1, hits give low values 0.97 | S. cerevisiae deletion strains, locus YPL051W, strain arl3, hits give low values 0.974 | S. cerevisiae deletion strains, locus YPL055C, strain LGE1, hits give low values 0.963 | S. cerevisiae deletion strains, locus YPL078C, strain atp4, hits give low values 0.974 | S. cerevisiae deletion strains, locus YPL106C, strain sse1, hits give low values 0.976 | S. cerevisiae deletion strains, locus YPL240C, strain hsp82, hits give low values 0.989 | S. cerevisiae deletion strains, locus YPL241C, strain CIN2, hits give low values 1.04 | S. cerevisiae deletion strains, locus YPL256C, strain CLN2, hits give low values 1.02 | S. cerevisiae deletion strains, locus YPR119W, strain clb2, hits give low values 0.991 | S. cerevisiae deletion strains, locus YPR141C, strain kar3, hits give low values 0.961 | S. cerevisiae deletion strains, locus YPR163C, strain tif3, hits give low values 0.984 | S. cerevisiae deletion strains, locus YPR167C, strain met16, hits give low values 0.972 | S. cerevisiae deletion strains, strain wtn01, hits give low values 0.982 | S. cerevisiae strains, strain wild type, hits give low values 0.983
